Measurements from PubChem BioAssay (NCI).
About 83,000 compounds went through this panel and 20% of them were active in at least one assay; those are over-represented in the sample as a whole.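 Results are percent growth after 48 hours of single-concentration exposure. 100 means growth as in untreated cells, lower positive values show inhibition; negative values down to -100 show cell death.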 Calls of active or inactive are those of the source. The calls were made as follows: active = growth percent below 10; inactive = the rest.

system: OVCAR-4 ovarian; assay: NCI-60 one-dose screen, 48 h (100 = growth as untreated, 0 = no growth, -100 = all killed); settings: 10 µM unless noted

Compound	growth
O=S(=O)(NCCNc1nccc(-c2c(-c3ccc(F)c(O)c3)nc3occn23)n1)c1ccccc1	85.8% (inactive)
Cc1ccc2[nH]c(=O)cc(-n3nncc3COc3ccc(C=O)cc3)c2c1	104% (inactive)
Brc1ccc(C2CC(c3cccc(Nc4ccncc4)c3)=NN2c2ccccc2)cc1 (centres undefined)	70.3% (inactive)
COc1cc(NCC(O)CN(CC(C)C)C2CCCC2)c2ncccc2c1 (centres undefined)	42.3% (inactive)
CC(=O)OCCCCCNc1ccccc1	92.8% (inactive)
CN1CCN(CC#CCNC(=O)[C@]23CCC(C)(C)C[C@H]2C2=CC[C@@H]4[C@@]5(C)Cc6c([nH]c7ccccc67)C(C)(C)[C@@H]5CC[C@@]4(C)[C@]2(C)CC3)CC1	77.8% (inactive)
COc1c(Cl)cc(Cl)c2ccc(C=C3C(=O)N(C)C(=O)N(C)C3=O)nc12	104% (inactive)
Nc1c(C(=O)Nc2ccc(Cl)cc2)cc(-c2nc3ccccc3s2)c(=O)n1NS(=O)(=O)c1ccc(Cl)cc1	94.4% (inactive)
COc1ccc(C(=O)c2cc3c(N)c(C(=O)Nc4cccc(Br)c4C)sc3nc2C)cc1	37.4% (inactive)
CCN(CC)S(=O)(=O)c1cccc([N+](=O)[O-])c1	95.4% (inactive)
CCc1c(Nc2ccc(C)cc2)nc(N)[nH]c1=O	108% (inactive)
CN1CCN(c2cc(F)c(NC3=C(Cl)C(=O)c4ncccc4C3=O)c(F)c2)CC1	-99.2% (active)
Cn1c(COC(=O)NCCn2ccnc2)nc2c(N3CCOCC3)nc(-c3ccccc3)nc21	-87.8% (active)
COc1cc(CNC(=O)CCCCC[P+](c2ccccc2)(c2ccccc2)c2ccccc2)c(OC)c2c1OCO2	23.7% (inactive)
